# From the supplement of paper PMC11417369
# ± gives the standard deviation of the averaged measurements. In all, about 25,000 sequences were measured (“ln(normalized median fluorescence intensity)”: median about 8.9, highest 2% from about 10 on). Many of the other results were omitted from the sample, so the highest values are more common in it than they were.
# Test system: PfAP2-LT AP2 domain (GST-tagged)
# Experiment: gcPBM binding intensity (ln(normalized median fluorescence intensity)); higher = stronger DNA binding
# Outline: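 Binding intensity values are the highest Masliner-normalised natural-log median intensity among replicate spots of either probe orientation. The binding step lasted 1 h in 1× PBS with 1% milk, 0.2 mg/ml BSA, 0.5% salmon testes DNA and 0.03% Triton X-100, using GST-tagged P. falciparum DNA-binding domains expressed in E. coli on an Agilent 4 × 180k array of primer-extended double-stranded 36-bp intergenic genomic probes plus negative controls. Alexa488 anti-GST antibody and a 488 nm scan detected bound protein.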
row,Sequence,gcPBM binding intensity (ln)
1,TACAATAAGGATAAGTGTACATATGTGCATACATAT [XGTACX_site7188],8.96 ± 0.35
2,TACACATACAGACATACACACATACACATATACACA [CACACA_site6918],9.85 ± 0.23
3,TTTCCCCCATATAATGAACACACACCCTCCTCATAA [CACACA_site8110],9.84 ± 0.41
4,ATACGAAGTACGTACACACACTTATATGTTACTAAA [CACACA_site7812],9.26 ± 0.33
5,AAAAAATTATTAATTTGTACATAAATAACCAAAAAA [XGTACX_site2488],8.49 ± 0.52
6,ATTTGGCATGGACACACACACACACCGACAGACATA [CACACA_site4491],10 ± 0.27
7,GGAACAAATAATATCACACATATATATATATATATA [CACACA_site5670],10.2 ± 0.41
8,GTTACATACAGATACACACACATATATATATATATA [CACACA_site4652],10.2 ± 0.4
9,ACAAAATAAAGACACACACACAAACACAAAAAAATA [CACACA_site7568],10.1 ± 0.38
10,TTTATATATAAATAATGTACAAAAAATTTTAAAAAG [XGTACX_site7990],8.39 ± 0.39
11,ATAAAAAAGAAACAAACACACATACATACAAACAAA [CACACA_site4256],9.47 ± 0.33
12,AACATATATAATATTTGTACTTATATACAAAATATG [XGTACX_site7502],8.64 ± 0.4
13,AGGCACGTGTTATATACACACATAATCAAATAAACT [CACACA_site7852],9.36 ± 0.38
14,TATAAATAAAAACACACACACATATATATATATATA [CACACA_site2319],9.88 ± 0.12
15,AAAGAAGGGAAACACACACACACACCCACAAAAAAA [CACACA_site3766],10.18 ± 0.099
16,TGTACACCCAGAAATGCACACACATATATATATATA [CACACA_site8716],9.94 ± 0.29
17,AGGAAAAAAAAAATGTGTACTTAAAAAAAAAAAATT [XGTACX_site1471],8.51 ± 0.65
18,AATATAAATAATGTTAAACACACATACCGATATATA [CACACA_site8869],9.02 ± 0.45
19,AAAAAAAAGAATTATTGTACAAAAGAACAATAAATA [XGTACX_site1368],8.73 ± 0.57
20,TATATATATATTATATGTACGTATGTATGTATATAT [XGTACX_site6451],8.88 ± 0.3
21,TTCTATTTTAATATCTGTACATAATAAAGATCCATT [XGTACX_site1142],8.46 ± 0.49
22,AAAAAAAAAAAAAACACACACACACCCATAAATATA [CACACA_site151],10.2 ± 0.15
23,TATAAATATACAAAGGTGCATAAAAAGTTATGTTTT [GTGCAC_site9832],8.72 ± 0.44

row,Sequence,gcPBM binding intensity (ln)
1,AGAACCATATATAAATGTACATGTTAATATGAATAA [XGTACX_site130],8.93 ± 0.42
2,ACATACACATATACATGTACATATATATATATATAT [XGTACX_site5082],9.68 ± 0.3
3,ATTATGCACAGACACACACACACACTACTAAAAAAT [CACACA_site7252],10.2 ± 0.28
4,AGGAGGAACAAACAAAACAATAAAAATTATAATAAA [GTGCAC_negctrl_site206],8.78 ± 0.64
5,ATATTATAGTTATGAACATGCAAACATTACGAAATA [TGCATGCA_site54],8.76 ± 0.5
6,ATTTTGATGATGTATGCACACATTGAAAATGAGAAA [CACACA_site2916],8.97 ± 0.57
7,TATAAAAGTAGACACACACACATATAAATATAAATA [CACACA_site6567],9.66 ± 0.27
8,TGAACATGTTAAAATAAACACACAGCTAAGGTTTTT [CACACA_site7934],8.94 ± 0.4
9,TGTTTGAATATAATCACACATTTATATAAAAAGTTA [CACACA_site5237],8.39 ± 0.32
10,AATAAAAAGGAACACACACACACACGGATATAAATA [CACACA_site7658],10.3 ± 0.37
11,TTATATTCTTTTCTCTTTCTACTTTTTTTTTTTTTT [XGTACX_negctrl_site317],8.45 ± 0.69
12,TTTTTTAAGTAATGAAATGATTTTCTTATAGAATAA [GTGCAC_negctrl_site395],7.96 ± 0.36
13,TATAATATTCTATATGCATGTACACCATTCTTTATT [TGCATGCA_site688],9.15 ± 0.45
14,TATATATAATATATATATATGGAAATTCTTTTAAAT [XGTACX_negctrl_site50],8.41 ± 0.38
15,AATAATAACAAATGAACACACATATATATGAGCAAA [CACACA_site2121],9.13 ± 0.41
16,ACACATATAATAGTTACATGCAAAAATACTTTTATT [TGCATGCA_site785],9.03 ± 0.47
17,CACTAAAAGAAACACACACACACACCCATATATATA [CACACA_site4151],10.2 ± 0.23
18,TATAAAAAATAAAATACACACACATATATATATATA [CACACA_site8365],9.74 ± 0.28
19,AAAAAAAAAAAAAAAACACACATATATATATAATAT [CACACA_site1159],8.96 ± 0.42
20,CGAACAAACAAATAAACACACAAAAAAAAATATATA [CACACA_site1825],9.11 ± 0.5
21,AAAAAAAAAAAACACACACACACACTAATATATAAA [CACACA_site8302],10.3 ± 0.35
22,ATAAATACTAGGCACACACACATATAGATTTATATA [CACACA_site7064],9.77 ± 0.47
23,AATATGAACAGACACACACACACAAAAAAAAAAAAA [CACACA_site2012],9.9 ± 0.56

row,Sequence,gcPBM binding intensity (ln)
1,AAATTTATAAAGAACACACACATATATATATATATA [CACACA_site48],10 ± 0.21
2,ACATATAATAAAAAATGTACACACATAAGAAAATTT [XGTACX_site6153],9.16 ± 0.38
3,CTATATAATATGAGCACACATAAGATTTGGTGTTAT [CACACA_site744],8.93 ± 0.34
4,AATGAACTCACGAGCACACACACACCGATATATATA [CACACA_site4710],10.1 ± 0.35
5,TATATATATATATATATACACACTATATAATTCAAA [CACACA_site1023],9.67 ± 0.042
6,ATACAATAAAGGTGTACACATATATGATGCAAGATG [CACACA_site5897],9.29 ± 0.52
7,AAAAAAAAAAAACACACACACACATTCAATATAAAA [CACACA_site40],9.76 ± 0.28
8,CACACAAAGGAATATACACACATATTTATATTTATA [CACACA_site7841],9.21 ± 0.44
9,TATAAGCAAAAACACACACACATATATATATATATA [CACACA_site3804],10.2 ± 0.23
10,AAAAATATTTTGGTTTGTACATATATTTTTACAATA [XGTACX_site8691],8.61 ± 0.34
11,TATAATATAAGGATCACACACAAACACCCATATATA [CACACA_site4468],9.56 ± 0.18
12,TATATATACATATACACACACACACCCATATATATA [CACACA_site2246],10 ± 0.11
13,ATAAAAAGGAAACACACACACACACCCATATATATA [CACACA_site904],10.41 ± 0.042
14,TATAACATAAAACACACACACATACATACACAAAAA [CACACA_site1804],10.1 ± 0.15
15,TGTTTTTTATATTACTGTACATGTTTTGGAATAATA [XGTACX_site4716],8.75 ± 0.4
16,ATGATTTATTATTATACACACAAAAAAAAAAAAGGA [CACACA_site264],8.84 ± 0.42
17,TACATACATACATACACACACACATATATATACATA [CACACA_site853],10.1 ± 0.23
18,CATAAATCAGCCATAACACACATACATATATACATA [CACACA_site8025],9.28 ± 0.42
19,CACCCATACAGACATACACACACATATATATTAATA [CACACA_site8077],9.67 ± 0.27
20,GTAATCCACAAACACACACACATACACATATATATA [CACACA_site2728],9.98 ± 0.19
21,AGAATAAAAAGGAACACACACACACGCATATAAATA [CACACA_site7659],10.1 ± 0.39
22,TTTTGAAAGTTTTTGTGTCCACATATATTTATATAT [XGTACX_site6563],8.94 ± 0.44
23,TAATGAAGATATATAACACACAAAAGTTATAAATAT [CACACA_site6678],8.97 ± 0.43

row,Sequence,gcPBM binding intensity (ln)
1,TCTATACCTATTCTTACACACATATGTATTTATATA [CACACA_site4475],9.28 ± 0.46
2,ATTCATTATTCACCTTGTACACAAATGATTATCGTA [XGTACX_site455],8.93 ± 0.45
3,TGATAATAAGCATACACACACACACTAGAAAAAAAA [CACACA_site4558],10.1 ± 0.38
4,AGTATAAAATTTGGTTGTACATTTTTAAAAAAATTA [XGTACX_site7519],8.29 ± 0.42
5,ATTTGTTATATATTCTTTTATGTTAATAATTCGAAT [CACACA_negctrl_site378],8.7 ± 0.45
6,GTATATATATATATATATATATATATATATATATAT [CACACA_negctrl_site609],9.63 ± 0.042
7,ATTTTTTCTTATAAAAAAGAAAAAGAAAAAGAAAAA [CACACA_negctrl_site1216],8.02 ± 0.42
8,AAATAAATACTAGGCACACACACATATATATATATA [CACACA_site2079],10.1 ± 0.15
9,TTATATTAAACAAACACACACATATATATATATATA [CACACA_site2382],9.54 ± 0.49
10,TAACAAAAAGCACTTAGTACATATATATATATATAT [XGTACX_site1099],9.88 ± 0.44
11,GGGAGGATATTACACAGTACCCAGGAAATCTACGGA [XGTACX_site4874],8.81 ± 0.5
12,TTTATAAACAAATGAACACACAAACATATATATATA [CACACA_site5713],9.33 ± 0.24
13,TATACAGACAGACACACACACATATATATATATATA [CACACA_site1734],10.3 ± 0.13
14,AAATGGGCTTATTTATGTACTTAAATATATCTACCC [XGTACX_site3823],8.85 ± 0.61
15,TAGTATAATATGAACACACACACACGCACAAAAAAA [CACACA_site7035],9.94 ± 0.27
16,TTATTTTCTTTTTCTTGTACACACATAATATGGATG [XGTACX_site1481],9.17 ± 0.54
17,GATACAAAATGGGGAACACACACATATATATATATA [CACACA_site9278],10.1 ± 0.22
18,TAAATTATAATAAATACACACAAATTATAATTCTAT [CACACA_site3942],8.79 ± 0.37
19,ATGGATAATAAGTTTACACACAAAAAAAAAGAAAAA [CACACA_site861],9.02 ± 0.57
20,GTTAATTATTAAATTTGTACTCATATATATTATATA [XGTACX_site6862],8.71 ± 0.53
21,CATATACATAAACACACACACACATAAATAAATATA [CACACA_site4864],10 ± 0.13
22,AATTAAAAAAAATACACACACACATACCCATATATA [CACACA_site5767],9.85 ± 0.28
23,TATATATATATAATGTGTACACAAATATATATTATA [XGTACX_site8786],8.8 ± 0.37
